For ten compounds, z-score results are on record in PubChem BioAssay.

A number with no mark means an inactive call.

This test can be described thus: osmotic lysis modulators in infected erythrocytes, primary screen, PSAC antagonist project, cell-based, P. falciparum Indochina, OD700, 3 h (AID 1156). Particulars: higher = more signal, called active from +8 up or from −8 down.
As to `O=C1C2C=CC(C(O)Cc3ccccc3)N(n3cnnc3)C2C(=O)N1Cc1ccccc1` (stereo not given), the z-score is 1.04. As to `CCCC[C@@H]1C[C@H]1[C@@H](NC(=O)c1ccco1)c1ccc(-c2ccccc2)cc1`, the z-score is 1.59.

Take `C[C@@]1([C@@H](NC(=O)c2ccc(-c3ccccc3)cc2)c2ccc(Cl)cc2)C[C@H]1C1CCCCC1`: the z-score was -0.0758.

Regarding `COC(=O)c1c(CC[C@@H](CO)NC(=O)NCCn2cc(C3(O)CCCC3)nn2)oc(C(C)=O)c1C(=O)OC`, the z-score was 1.29. As for `CC1(C)C2C=C(C(O)C3C=CC4C(=O)NC(=O)C4N3Nc3ccc(Cl)cc3Cl)C[C@@H]1C2` (stereo not given in full), the figure is -2.43; as for `NC(=O)NCC#Cc1ccc2c(c1)[C@]1(C(=O)N2)[C@H](C(=O)Nc2nc3ccccc3s2)[C@H]2C(=O)O[C@H](c3ccccc3)[C@H](c3ccccc3)N2[C@@H]1c1ccccc1OCCO`, 1.18. Consider `COC(=O)[C@@]1(Cc2ccc(F)cc2)[C@H]2c3cc(C(=O)N(C)C)n(Cc4cc(F)c(F)c(F)c4)c3C[C@H]2CN1C(=O)c1ccccc1`, for which the z-score was 0.365. As for `[N-]=[N+]=NCc1ccccc1[C@@H]1OC(c2ccc(OCCCO)cc2)=N[C@]1(Cc1ccccc1)C(=O)NCC(O)CO` (stereo not given in full), the z-score is 0.942. Consider `COc1cc2c(cc1OC)CN(C(=O)[C@@H]1[C@H]3C(=O)O[C@H](c4ccccc4)[C@H](c4ccccc4)N3[C@H](c3ccc(O)cc3)[C@@]13C(=O)Nc1ccccc13)CC2`, for which the z-score was -0.287. In the case of `[N-]=[N+]=Nc1ccccc1[C@H]1OC(c2ccc(OCCCO)cc2)=N[C@@]1(CCS(=O)(=O)c1ccccc1)C(=O)NCC(O)CO` (stereo not given in full) it was 1.72.
